Assay outcomes from PubChem BioAssay.
In the library only some 3.3% were active in any assay of this set; here they are far more common.
Sm TGR block: qHTS Assay for the Inhibitors of Schistosoma Mansoni Peroxiredoxins | Schistosoma mansoni thioredoxin glutathione reductase (TGR), Q962Y6 | purified TGR, DTNB reduction, TNB absorbance 405 nm | Potency, µM (highest dose often 114 µM), inactives show at the top dose activity change, negative = inhibition, most hits filed as inhibitors | hit rate 3% among 360,000 | AID 485364, 2010; note: nearly all actives have a fitted effect of over 60% in size
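Kinetic colorimetric format: TGR-catalysed, NADPH-driven DTNB reduction monitored via TNB absorbance. Enzyme dispensed at 20 nM; compound exposure 15 min at room temperature before reaction start.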
AmpC no deterg: qHTS Inhibitors of AmpC Beta-Lactamase (assay without detergent); Potency, µM (top dose mostly 57.1 µM), without a hit: at the highest dose activity change, negative = inhibition, most hits filed as inhibitors; AmpC nitrocefin hydrolysis, absorbance 480 nm, 0.0001% Triton; P00811; hit rate 0.52% among 330,000;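 note: plate controls were no compound for no effect and no enzyme for full effect; nearly all actives have a fitted effect of over 20% in size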
Target sequence (P00811 whole entry, looked up): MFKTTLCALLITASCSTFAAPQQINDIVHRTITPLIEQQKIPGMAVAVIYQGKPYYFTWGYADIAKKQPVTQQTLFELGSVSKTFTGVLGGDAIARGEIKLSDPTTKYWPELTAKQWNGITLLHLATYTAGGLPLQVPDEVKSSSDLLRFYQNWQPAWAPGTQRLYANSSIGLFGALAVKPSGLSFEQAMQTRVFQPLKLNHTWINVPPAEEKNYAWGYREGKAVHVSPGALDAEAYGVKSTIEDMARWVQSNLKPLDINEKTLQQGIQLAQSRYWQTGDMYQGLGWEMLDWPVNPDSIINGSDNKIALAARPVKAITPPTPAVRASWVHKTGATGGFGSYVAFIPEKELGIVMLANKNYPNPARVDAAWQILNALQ
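AmpC (5.3 nM in the dispensed reagent) in 20 mM phosphate pH 7.0 with 0.01% (detergent screen) or 0.0001% Triton X-100 was preincubated with compounds for 15 min at room temperature. Nitrocefin was then added from an 800 uM solution, and hydrolysis was followed at 480 nm.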
AmpC detergent: qHTS Inhibitors of AmpC Beta-Lactamase (assay with detergent). P00811. AmpC hydrolysis of nitrocefin, absorbance 480 nm, 0.01% Triton. Potency, µM (top dose mostly 114 µM), for inactives: at the highest dose activity change, negative = inhibition, actives largely listed as inhibitors. hit rate 0.041% among 370,000. AID 485294, 2010;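 note: 0% = no-compound wells and -100% = no-enzyme wells; nearly all actives have a fitted effect of over 25% in size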
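20 mM phosphate pH 7.0 + 0.01% (detergent screen) or 0.0001% Triton X-100; 5.3 nM AmpC reagent; cpd preinc 15 min RT; nitrocefin (800 uM stock) to start; A480 q20 s × 4 min; Activity was normalised to no-enzyme and no-compound control wells.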
An asterisk follows results filed as active; ? = inconclusive; · = not tested or not shown; [ ] = another dose, or the depositor's remark. Calls come from the whole dose curve; as a rule, active = well fitted curve in the direction sought with a large enough effect; inconclusive = small, poorly fitted or top-dose-only effect, or another doubt; inactive = no such curve, though single readings can be large; an effect the other way counts as inactive or inconclusive. Unless noted, % is set by controls: 0 for no effect and ±100 for the full control effect; potency is the fitted concentration of half-maximal effect.

SMILES	Sm TGR block	AmpC no deterg	AmpC detergent
CN1CC(=O)N(CC(=O)N2N=C(c3ccc(Cl)cc3)CC2c2ccco2)C1=O (configuration not stated)	22µM*	198%	-3%
Cc1ccc(-c2c(C)n3c4c(=O)n(C)c(=O)n(C)c4nc3n2CCCO)cc1	-3%	·	2%
Cn1c(-c2ccccc2)c(CCO)c2ccccc21	-12%	-5%	0%
COc1ccc(O)c(-c2c(-c3ccc(Cl)cc3)n[nH]c2C)c1	50µM*	0%	-2%
COc1ccc(CC(=O)NN2C(=O)c3ccccc3C2=O)cc1	-4%	-33%	-3%
Cc1ccc(CN2C(=O)SC(Nc3ccc(Cl)cc3)C2=O)cc1 (configuration not stated)	5%	·	7%
CCc1cnc2c(c1SCc1c(F)cccc1Cl)c(=O)n(C)c(=O)n2C	-1%	·	-2%
Cc1ccccc1CNC(=O)C(=O)NCC(c1ccco1)S(=O)(=O)c1ccc(F)cc1 (configuration not stated)	8.9µM*	·	-3%
COc1cccc(OC)c1C(=O)OCC(=O)NCc1ccco1	50µM*	-2%	-15%
Cc1ccc(-c2ccc(CCC(=O)O)n2NC(=O)c2ccco2)cc1	?	-6%	-4%
CCCCCNC(=O)c1ccc2c(c1)nc(C)n2-c1cccc(C)c1	3%	·	2%
CCCOC(=O)c1cccc(NC(=O)c2cccnc2)c1	12%[11.4 µM]	-8%	?
COCCCNC(=O)c1ccc(N(C)S(=O)(=O)c2ccc(OC)cc2)cc1	2%	-4%	5%
Cc1ccc(OCCSc2nc3ccccc3n2CC(=O)N2CCOCC2)cc1	-8%	·	-1%
COc1ccc(-c2nc3n(n2)C(=O)CC(c2ccco2)S3)cc1 (configuration not stated)	18µM*	-29%	1%
O=C(Nc1cccc(-c2nc3ccccc3[nH]2)c1)c1c(F)cccc1F	-4%	·	-3%
CCN(CC)Cc1cc(O)c(CN(CC)CC)cc1O	3.2µM*	-3%	-2%
CCc1ccc(-c2nc(CS(=O)CC(=O)NCCc3ccccc3)c(C)o2)cc1 (configuration not stated)	10µM*	120%	0%
Cc1ccc(NC(=O)N2CCc3c(sc4c3CCCC4)C2c2ccccc2)cc1F (configuration not stated)	3%	·	4%
O=C(COc1cccc(Cl)c1)N1CCC(c2nc3ccccc3s2)CC1	1%	·	2%
O=C1CC(NS(=O)(=O)c2cccs2)CN1c1ccc(F)cc1 (configuration not stated)	-6%	32µM*	?
COC(=O)C1=C(C)OC(N)=C(C#N)C1c1cc2cc(C)ccc2nc1Cl (configuration not stated)	·	-37%	?
NCCNc1ccc([N+](=O)[O-])c(Sc2nc3ccccc3[nH]2)c1	1%	-16%	-4%
Cc1ccc(NC(=O)C2CCCN(c3nnc(-n4c(C)ccc4C)s3)C2)c(C)c1 (configuration not stated)	?	·	16%
Cc1ccccc1NC(=S)Nc1cccc2cnccc12	?	-18%	0%
SMILES	Sm TGR block	AmpC no deterg	AmpC detergent
COc1ccc(N2C(=O)CC(N3CCN(c4ccc(S(=O)(=O)N5CCCC5)cc4)CC3)C2=O)cc1 (configuration not stated)	?	-12%	?
O=C(Cc1ccc(S(=O)(=O)N2CCCC2)s1)Nc1nc2c(s1)CCCC2	-23%	14µM*	?
NS(=O)(=O)c1ccc(NC(=S)NC(=O)c2ccco2)cc1	56µM*	-17%	-5%
Cc1ccc(OCC(=O)Nc2nnc(S(=O)(=O)N3c4ccccc4CC3C)s2)cc1 (configuration not stated)	10%	·	11%
Cc1ccc(OCC(=O)c2ccc(Cl)s2)c([N+](=O)[O-])n1	3.5µM*	?	6%
CC(C)c1ccccc1NC(=O)COC(=O)CCN1C(=O)/C(=C\C=C\c2ccccc2)SC1=S	-9%	-37%	-13%
O=C(NCC(c1ccccc1)c1ccccc1)c1nn(-c2ccccc2F)nc1CO	3%	·	17%
COc1cccc(NCc2cccn2-c2nnc(N3CCC(C)CC3)s2)c1	-21%	·	12%
Cc1cc(O)c(C(c2ccccc2Cl)N2CCCCC2)c(=O)n1Cc1ccco1 (configuration not stated)	4.5µM*	·	2%
Cc1ccc(S(=O)(=O)c2nc(-c3ccc(F)cc3)oc2SCC(=O)NC2CCCCC2)cc1	-3%	·	7%
O=Cc1cn(-c2ccccc2)nc1-c1ccccc1	1%	-15%	?
O=C(NCCc1ccc(Cl)cc1)C1CCN(Cc2cc3ccccc3n2Cc2ccccc2)CC1	1%	·	-4%
Cc1ccc2oc3c(c(=O)c2c1)C(c1ccccc1F)N(c1ccccn1)C3=O (configuration not stated)	0%	·	19%
COc1ccc(CNS(=O)(=O)c2ccc(F)c(C(=O)Nc3c(C)cc(C)cc3C)c2)cc1	11%	·	9%
COc1ccc(NC(=O)c2ccco2)cc1NC(=O)C(C)(C)Oc1ccc(Cl)cc1	-14%	·	-5%
Cn1cnc([N+](=O)[O-])c1Sc1ccc(Br)cc1	22µM*	-20%	-14%
COc1ccc(/C=C2/C(=O)N(Cc3ccccc3)N=C2C)cc1	1%	1%	-5%
COC(=O)CSc1[nH]c2cc(C)ccc2c1[N+](=O)[O-]	-35%	-34%	0%
COc1cc(C2C(C#N)=C(N)N(c3cccnc3)C3=C2C(=O)CCC3)ccc1O (configuration not stated)	0%	-16%	0%
CC1=NN(c2ccc(C(=O)O)cc2)C(=O)/C1=C\c1ccc(OC(=O)c2cccs2)cc1	-8%	-30%	-1%
COc1ccc(-c2nc(CS(=O)(=O)CC(=O)NC3CCCCCC3)c(C)o2)cc1	?	55%	3%
CCOC(=O)/C(=C/c1ccco1)NC(=O)c1ccc(Br)o1	18µM*	-15%	1%
CCN1C(=O)N[C@@H](CCc2ccccc2)[C@@H](C(=O)OC)[C@H]1C	2.2µM*	-1%	4%
Cc1ccc(C[C@H](C(=O)O)N2C(=O)c3ccc(C(=O)O)cc3C2=O)cc1	-10%	-8%	?
Cc1ccccc1CS(=O)(=O)Cc1ccc(C(=O)NC2CCCCC2)o1	-29%	11%	3%
SMILES	Sm TGR block	AmpC no deterg	AmpC detergent
O=C(c1cc(-c2ccc(Cl)cc2)on1)N1CCOCC1	0%	-15%	?
CCN(CC)c1ccc(/C=C2\NC(=O)NC2=O)cc1	-7%	-17%	-5%
CCOc1ccc(-n2c(/C=C/c3cccc(F)c3)nc3cc(OC)c(OC)cc3c2=O)cc1	5%	·	3%
NNC(=O)/C(=N/Nc1ccccc1)S(=O)(=O)c1ccc(Cl)cc1	3%	40µM*	?
CCc1nc2sc3ccccc3c(=O)c2c(=O)n1Cc1ccco1	35µM*	-31%	?
Cc1cc(C)c(/C=C/c2onc(C)c2S(=O)(=O)N2CCC(C(=O)N(C)Cc3ccccc3)CC2)c(C)c1	1%	·	-1%
O=c1c(C(c2ccc(Br)cc2)c2c(O)nc3n(c2=O)CCCS3)c(O)nc2n1CCCS2	2µM*	-16%	6%
CCCCn1c(N)c(N(CCOC)C(=O)c2cc(-c3ccc(OC)c(OC)c3)nc3ccccc23)c(=O)[nH]c1=O	-17%	11%	?
O=[N+]([O-])/C(C(=C(Cl)Cl)N1CCOCC1)=C1\NCCO1	-1%	-15%	-4%
